Results on four compounds are retold here after PubChem BioAssay.

The nature of test [1]: binders of probe aFSTL3 on microarray, primary screen, stem cell growth factor project, biochemical, small-molecule microarray, fluorescence 635/667 (AID 1064).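 Further: measures binding of the biotinylated anti-FSTL3 antibody to printed compounds.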 The conditions noted are these: higher = more signal.
Test [2] is described as follows: binders from COS7 lysate, DM2A8 probe, primary screen, torsin A project, cell lysate, small-molecule microarray, fluorescence 635/667 (AID 1065). The settings on record: higher = more signal, COS7 lysate expressing mutant human TOR1A.
The nature of test [3]: binders of probe aFGF2 on microarray, primary screen, stem cell growth factor project, biochemical, small-molecule microarray, fluorescence 635/667 (AID 1067).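 Further: measures binding of biotinylated aFGF2 protein to printed compounds on slides; z-score merges feature fluorescence and signal-to-noise across triplicate slides.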 The conditions noted are these: higher = more signal.
Test [4] is described as follows: binders of probe aFGF10 on microarray, primary screen, stem cell growth factor project, biochemical, small-molecule microarray, fluorescence 635/667 (AID 1071).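 Further: score merges 667 nm spot intensity and signal to noise from triplicate slides.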 The conditions noted are these: higher = more signal.
Test [5] addresses Neurogenic locus notch homolog protein 2 (Homo sapiens) (UniProt Q04721). As to the kind of experiment: Notch2 binders on small-molecule microarrays, primary screen, biochemical, small-molecule microarray, 635 nm fluorescence, stem cell growth factors (AID 1073). The settings on record: Notch2 binding, higher = more signal.
The target in test [6] is Pro-neuregulin-1, membrane-bound isoform (Homo sapiens) (UniProt Q02297). Nature of the test: NRG1 binders on small-molecule microarrays, primary screen, psychiatric disease protein project, biochemical, small-molecule microarray, fluorescence 635/667 (AID 1075).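 Further: score combines 667 nm spot fluorescence with signal to noise.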 The conditions noted are these: NRG1 binding, 635 nm fluorescence, higher = more signal.
Pro-neuregulin-1, membrane-bound isoform (Homo sapiens), sequence (Q02297 whole entry, looked up, the tested form may be a part, canonical isoform): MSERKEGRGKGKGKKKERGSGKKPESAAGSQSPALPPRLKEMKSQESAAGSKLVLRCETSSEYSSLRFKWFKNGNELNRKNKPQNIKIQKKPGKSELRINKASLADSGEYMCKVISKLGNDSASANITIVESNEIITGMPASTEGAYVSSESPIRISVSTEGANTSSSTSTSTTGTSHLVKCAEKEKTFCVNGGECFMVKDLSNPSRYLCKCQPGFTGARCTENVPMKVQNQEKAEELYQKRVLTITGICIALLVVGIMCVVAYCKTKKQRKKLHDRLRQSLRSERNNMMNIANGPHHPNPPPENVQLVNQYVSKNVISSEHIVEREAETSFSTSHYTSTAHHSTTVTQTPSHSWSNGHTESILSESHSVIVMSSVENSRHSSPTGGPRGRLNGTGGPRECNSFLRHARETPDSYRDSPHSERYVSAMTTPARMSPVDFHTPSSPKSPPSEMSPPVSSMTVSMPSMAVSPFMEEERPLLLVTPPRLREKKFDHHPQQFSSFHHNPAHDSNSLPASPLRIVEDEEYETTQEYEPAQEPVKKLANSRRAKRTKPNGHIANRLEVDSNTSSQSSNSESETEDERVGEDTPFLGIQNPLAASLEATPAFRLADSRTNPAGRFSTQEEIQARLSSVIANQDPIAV
Test [7] relates to Neuregulin-1 EGF-like domain. As to the kind of experiment: binders of neuregulin-1 EGF-like domain, primary screen, biochemical, small-molecule microarray, 635 nm fluorescence (AID 1081).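 Further: binding of the protein to compounds printed on small-molecule microarray slides.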 The settings on record: small-molecule microarray binding, higher = more signal.
A short description of test [8]: FRG1 promoter luciferase signal modulators, primary screen, FRG1 inhibition for FSHD, cell-based, C2C12 myotubes, firefly/Renilla luciferase, luminescence (AID 1084). The settings on record: higher = more signal, called active from +8 up or from −8 down.
A short description of test [9]: binders of probe aFST on microarray, primary screen, stem cell growth factor project, biochemical, small-molecule microarray, fluorescence 635/667 (AID 1086).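 Further: score merges 667 nm fluorescence with signal-to-noise of each printed compound spot.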 The conditions noted are these: higher = more signal.
Test [10] can be described thus: binders of probe aHhip on microarray, primary screen, stem cell growth factor project, biochemical, small-molecule microarray, fluorescence 635/667 (AID 1087).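 Further: score merges spot fluorescence at 667nm with spot signal to noise ratio.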 The conditions noted are these: higher = more signal.
For test [11], the system named is PRMT1 (protein arginine N-methyltransferase 1). As to the kind of experiment: PRMT1 binders on small-molecule microarrays, primary screen, biochemical, small-molecule microarray, 635 nm fluorescence (AID 1088).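 Further: binding of Prmt1 protein to compounds spotted on small-molecule microarray slides.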 The conditions noted are these: small-molecule microarray binding, higher = more signal.
A short description of test [12]: yeast growth modulation, basal conditions, primary screen, YJM789 clinical isolate, OD600, 24 h (AID 1089).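 Further: growth of clinical yeast isolate S. cerevisiae YJM 789 seeded 1000 cells per well; test concentration not given here.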 The settings on record: S. cerevisiae YJM789 growth, higher = more signal, called active from +8 up or from −8 down.
Test [13] in a line: fission yeast growth modulation, primary screen, strain 972, OD600, 24 h, no modulator (AID 1090).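 Further: basal condition with compound alone and no growth modifier present; test concentration not given here.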 The conditions noted are these: S. pombe 972 growth, higher = more signal, called active from +8 up or from −8 down.
A short description of test [14]: S. cerevisiae growth modulation with rapamycin, primary screen, strain BY4716, OD600, 96 h (AID 1091). Further: test concentration not given here. The settings on record: higher = more signal, called active from +8 up or from −8 down.
For test [15], the target named is Torsin-1A-interacting protein 2 (Homo sapiens) (UniProt Q8NFQ8). Nature of the test: LULL1 binders on small-molecule microarray, primary screen, cell lysate, human LULL1 lysate, 635/667 nm fluorescence (AID 1092).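 Further: score merges per-feature 667 nm fluorescence with signal-to-noise.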 The conditions noted are these: hLULL1 lysate binding, 635 nm fluorescence, higher = more signal.
Torsin-1A-interacting protein 2 (Homo sapiens), sequence (Q8NFQ8 whole entry, looked up): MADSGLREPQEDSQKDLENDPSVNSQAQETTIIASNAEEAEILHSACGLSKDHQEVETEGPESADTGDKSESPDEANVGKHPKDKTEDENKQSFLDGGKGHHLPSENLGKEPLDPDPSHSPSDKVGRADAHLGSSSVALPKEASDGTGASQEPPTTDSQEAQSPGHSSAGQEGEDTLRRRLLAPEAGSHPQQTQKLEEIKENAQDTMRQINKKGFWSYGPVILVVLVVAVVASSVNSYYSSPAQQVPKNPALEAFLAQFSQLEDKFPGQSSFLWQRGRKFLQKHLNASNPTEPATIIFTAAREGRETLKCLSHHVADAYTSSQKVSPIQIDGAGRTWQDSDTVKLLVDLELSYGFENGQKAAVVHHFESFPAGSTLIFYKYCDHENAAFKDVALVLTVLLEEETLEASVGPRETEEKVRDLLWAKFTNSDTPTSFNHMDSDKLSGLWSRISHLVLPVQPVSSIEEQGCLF
Test [16] is described as follows: E. coli growth modulation, two-sided OD650, primary screen, E. coli filamentation project, strain DRC41, 24 h (AID 1093).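 Further: MC1000 strain lacking acrAB efflux and sulA so SOS filamentation is blocked; test concentration not given here.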 The settings on record: OD650, 24 h, higher = more signal, called active from +8 up or from −8 down.
Test [17] in a line: small-molecule microarray binders of probe aLefty2, primary screen, biochemical, biotinylated probe, 635/667 nm fluorescence (AID 1094).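 Further: score merges spot fluorescence near 667 nm with spot signal-to-noise ratio.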 The settings on record: higher = more signal.
Test [18] has as its system Noggin (protein binding on small-molecule microarray). Nature of the test: Noggin binders on small-molecule microarray, primary screen, biochemical, 635/667 nm fluorescence (AID 1095).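 Further: score merges 667 nm feature fluorescence with signal to noise over triplicate slides.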 The conditions noted are these: 635 nm fluorescence, higher = more signal.
The target of test [19] is Neurogenic locus notch homolog protein 3 (Homo sapiens) (UniProt Q9UM47). As to the kind of experiment: NOTCH3 binders on small-molecule microarray, primary screen, biochemical, 635/667 nm fluorescence (AID 1096). The conditions noted are these: NOTCH3 binding, 635 nm fluorescence, higher = more signal.
Test [20] is described as follows: small-molecule microarray binders of probe aEGFR, primary screen, biochemical, biotinylated probe, 635/667 nm fluorescence (AID 1097).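 Further: probe is a biotinylated anti-EGFR antibody binding compounds printed on slides; score combines fluorescence near 667 nm and signal to noise of each spot.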 The conditions noted are these: higher = more signal.

Several values for one entry are separate records, joined by “and”; a condition that tells them apart may be missing. Equal values may be shown once. Activity calls are given as the source filed them.

Neurogenic locus notch homolog protein 2 (Homo sapiens), sequence (Q04721 whole entry, looked up, canonical isoform): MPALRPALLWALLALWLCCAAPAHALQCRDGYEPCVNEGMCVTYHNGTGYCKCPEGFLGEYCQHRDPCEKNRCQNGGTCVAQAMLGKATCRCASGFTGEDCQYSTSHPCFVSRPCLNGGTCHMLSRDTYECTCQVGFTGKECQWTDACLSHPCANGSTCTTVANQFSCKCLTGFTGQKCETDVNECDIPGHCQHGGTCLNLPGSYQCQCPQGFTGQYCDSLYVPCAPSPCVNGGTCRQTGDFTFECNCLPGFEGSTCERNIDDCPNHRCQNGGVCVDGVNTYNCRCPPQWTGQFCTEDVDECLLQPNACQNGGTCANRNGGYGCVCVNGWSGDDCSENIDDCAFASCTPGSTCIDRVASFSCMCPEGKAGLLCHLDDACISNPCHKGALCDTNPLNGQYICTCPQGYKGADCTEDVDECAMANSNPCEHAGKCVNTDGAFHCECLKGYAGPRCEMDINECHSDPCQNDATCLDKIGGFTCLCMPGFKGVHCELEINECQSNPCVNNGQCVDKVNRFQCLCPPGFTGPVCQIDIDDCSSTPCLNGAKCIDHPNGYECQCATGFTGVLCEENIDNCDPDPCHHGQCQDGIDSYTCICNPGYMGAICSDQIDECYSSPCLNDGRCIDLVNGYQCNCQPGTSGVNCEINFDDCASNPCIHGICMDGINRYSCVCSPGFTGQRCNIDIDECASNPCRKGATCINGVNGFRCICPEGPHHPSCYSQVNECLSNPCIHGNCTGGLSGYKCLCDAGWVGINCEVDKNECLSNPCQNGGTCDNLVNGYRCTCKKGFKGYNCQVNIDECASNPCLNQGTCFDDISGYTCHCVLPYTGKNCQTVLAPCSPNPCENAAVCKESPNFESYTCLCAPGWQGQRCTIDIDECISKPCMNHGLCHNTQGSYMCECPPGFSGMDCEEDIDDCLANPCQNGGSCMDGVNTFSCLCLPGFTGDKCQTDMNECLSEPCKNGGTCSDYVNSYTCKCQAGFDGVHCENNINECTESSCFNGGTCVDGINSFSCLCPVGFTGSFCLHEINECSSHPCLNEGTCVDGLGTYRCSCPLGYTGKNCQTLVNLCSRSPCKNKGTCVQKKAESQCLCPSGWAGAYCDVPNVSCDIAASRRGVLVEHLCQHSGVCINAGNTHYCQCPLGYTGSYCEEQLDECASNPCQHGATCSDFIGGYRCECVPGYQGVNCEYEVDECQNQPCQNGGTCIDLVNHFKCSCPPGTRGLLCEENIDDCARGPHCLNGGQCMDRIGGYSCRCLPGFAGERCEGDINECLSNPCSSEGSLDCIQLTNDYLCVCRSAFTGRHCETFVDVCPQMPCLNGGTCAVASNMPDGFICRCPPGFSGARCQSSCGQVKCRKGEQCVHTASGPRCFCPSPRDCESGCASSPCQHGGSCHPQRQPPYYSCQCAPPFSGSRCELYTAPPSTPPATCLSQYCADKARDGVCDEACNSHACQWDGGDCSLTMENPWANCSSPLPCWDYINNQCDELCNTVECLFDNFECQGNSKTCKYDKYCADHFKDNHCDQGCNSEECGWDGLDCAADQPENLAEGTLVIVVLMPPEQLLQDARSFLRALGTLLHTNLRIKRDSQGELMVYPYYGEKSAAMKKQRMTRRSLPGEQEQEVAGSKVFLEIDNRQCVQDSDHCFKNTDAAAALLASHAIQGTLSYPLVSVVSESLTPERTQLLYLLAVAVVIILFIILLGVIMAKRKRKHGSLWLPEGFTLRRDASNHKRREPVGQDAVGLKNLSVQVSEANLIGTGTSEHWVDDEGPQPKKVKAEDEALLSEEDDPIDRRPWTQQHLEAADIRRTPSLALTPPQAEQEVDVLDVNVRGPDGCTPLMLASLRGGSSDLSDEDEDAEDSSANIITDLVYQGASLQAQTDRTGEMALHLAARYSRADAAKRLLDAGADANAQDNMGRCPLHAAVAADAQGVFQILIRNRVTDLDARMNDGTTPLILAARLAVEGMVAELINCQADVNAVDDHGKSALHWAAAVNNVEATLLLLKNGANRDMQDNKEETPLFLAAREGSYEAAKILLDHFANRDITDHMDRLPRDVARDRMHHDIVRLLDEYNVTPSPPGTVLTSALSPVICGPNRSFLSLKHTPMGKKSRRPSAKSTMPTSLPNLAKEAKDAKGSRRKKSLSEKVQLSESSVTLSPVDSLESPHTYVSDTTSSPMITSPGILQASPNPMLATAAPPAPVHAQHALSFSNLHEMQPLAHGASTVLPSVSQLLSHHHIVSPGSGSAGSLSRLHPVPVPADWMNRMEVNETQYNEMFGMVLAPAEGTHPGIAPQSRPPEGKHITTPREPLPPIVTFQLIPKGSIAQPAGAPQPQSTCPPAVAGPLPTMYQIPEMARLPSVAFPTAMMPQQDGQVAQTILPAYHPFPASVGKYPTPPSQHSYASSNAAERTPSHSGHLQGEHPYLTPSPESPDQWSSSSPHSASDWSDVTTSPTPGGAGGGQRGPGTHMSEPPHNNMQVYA

Take `O=C1NC(=O)C2C1C=CC(C(O)c1ccc([N+](=O)[O-])cc1)N2Nc1ccc(Cl)cc1Cl` (stereo not given): the composite z-score in [1] is 0.396 and 1.04; in [2] it was 0.0888 and 1.29; in test [3], -0.0044 and 0.115; in test [4], 0.694 and 0.322; in test [5], 1.13 and 0.991; in [6], 1.18 and 1.78. For the same compound, the composite z-score in test [7] was 0.939 and 1.21; in test [9], 0.848 and 1.54; in test [10] it was -0.226 and -0.236; in test [11], 0.551 and 0.395; in [15], 3.3 and 3.03; in test [17], 0.127 and 0.386. The composite z-score was -0.142 and -0.311 in [18]; 0.843 and 0.588 in [19]; 0.0661 and -0.102 in test [20]. Further, the z-score in [8] was 0.0748 (inactive) and -0.358 (inactive); in [12], -1.44 (inactive) and -1.78 (inactive); in [13], -1.46 (inactive) and -1.07 (inactive); in test [14], -0.923 (inactive) and -0.888 (inactive); in test [16], 0.33 (inactive) and 0.728 (inactive).

`C=CCN(C(=O)C(c1cccs1)N(CCOCCO)C(=O)/C=C\C(=O)O)C(C)(C)C` (stereo not given): the composite z-score was 0.982 and 1.01 in test [1]; -0.718 and -0.131 in [2]; -0.228 and -0.192 in test [3]; -0.708 and -0.376 in test [4]; -1.28 and -1.44 in test [5]; -0.395 and -0.988 in [6]. The composite z-score in test [7] is 0.484 and 0.745; in test [9], -0.78 and -1.06; in test [10] it was -0.277 and -0.169; in test [11], -1.16 and -0.597; in test [15], -2.06 and 0.15; in [17], -0.0674 and -0.167. Also, the composite z-score in [18] was -1.85 and -2.31; in [19] it was -1.9 and -0.936; in [20], -0.277 and -0.339. The z-score is -0.0773 (inactive) and -0.143 (inactive) in test [8]; 0.592 (inactive) and 0.385 (inactive) in test [12]; -1.35 (inactive) and -0.863 (inactive) in test [13]; 0.103 (inactive) and 0.0577 (inactive) in [14]; 1.41 (inactive) and 0.711 (inactive) in test [16].

Turning to `C[N+](C)(C)CCCCNC(=O)[C@@H]1C[C@@H]2C(=O)N[C@@H](CCCC[N+](C)(C)C)C(=O)N2[C@@H]1c1cccc(OCCO)c1`, the composite z-score in [1] was -0.0301 and -0.304; in test [2], 2.1 and 2.23; in [3], -0.0909 and -0.0573; in test [4], 1.07 and 1.2; in test [5], 0.556 and 0.0462; in test [6], -0.181 and -0.179. The composite z-score is 1.07 and 1.16 in [7]; 0.311 and 0.464 in test [9]; 0.463 and -0.0994 in test [10]; 1.53 and 0.995 in test [11]; 0.864 and 2.09 in test [15]; 0.387 and 0.268 in [17]. Moreover, the composite z-score is 2.03 and 1.71 in test [18]; 1.05 and 1.09 in test [19]; 0.399 and 0.56 in test [20]. Besides, the z-score in test [8] was -0.101 (inactive) and 0.844 (inactive); in test [12] it was 1.27 (inactive) and 0.389 (inactive); in test [13] it was -0.352 (inactive) and -0.297 (inactive); in [14] it was -0.483 (inactive) and -1.92 (inactive); in test [16], 0.616 (inactive) and 0.374 (inactive).

In the case of `CCOC(=O)[C@H](Cc1ccccc1)NC(=O)CCC1CC(OC(=O)NCc2cccc3ccccc23)CC2(CCCC(COC(=O)NCCCN3CCCC3=O)O2)O1` (stereo not given in full), the composite z-score in [1] is -0.511; in test [2], 0.221; in test [3] it was -0.107; in test [4], 0.122; in [5] it was 1.1; in test [6], 0.412. The composite z-score in [7] is 0.783; in [9], 0.249; in test [10], -0.0994; in [11], 1.21; in test [15], 2.01; in test [17], -0.148. For the same compound, the composite z-score in test [18] is 0.692; in test [19], 1.01; in [20] it was -0.0578. Besides, the z-score in test [8] is -0.81 (inactive); in test [12], -1.18 (inactive); in [13], 0.134 (inactive); in [14], -0.896 (inactive); in test [16] it was -0.288 (inactive).
